These results are taken from PubChem BioAssay (NCATS).

Inconclusive results are not listed. Calls of active or inactive are those of the source. The call rests on the fitted dose curve.
Potency means the concentration at half of the fitted maximal effect.

The target of the test is Cytochrome P450 1A2 (Homo sapiens) (UniProt P05177). The test can be described thus: p450-cyp1a2 (AID 410). As to conditions: recombinant CYP1A2, luciferin-ME demethylation, luminescence; series mostly up to 57 µM. As for the experimental part: The P450 gene superfamily is involved in metabolism and the clearance of xenobiotics. This assay used human CYP1A2 to measure the demethylation of luciferin 6' methyl ether (Luciferin-ME; Promega-Glo) to luciferin. The luciferin is then measured by luminescence after the addition of a luciferase detection regeant. Luciferin-ME concentration in the assay was equal to its Km for CYP1A2.
Cytochrome P450 1A2 (Homo sapiens), sequence (P05177 whole entry, looked up): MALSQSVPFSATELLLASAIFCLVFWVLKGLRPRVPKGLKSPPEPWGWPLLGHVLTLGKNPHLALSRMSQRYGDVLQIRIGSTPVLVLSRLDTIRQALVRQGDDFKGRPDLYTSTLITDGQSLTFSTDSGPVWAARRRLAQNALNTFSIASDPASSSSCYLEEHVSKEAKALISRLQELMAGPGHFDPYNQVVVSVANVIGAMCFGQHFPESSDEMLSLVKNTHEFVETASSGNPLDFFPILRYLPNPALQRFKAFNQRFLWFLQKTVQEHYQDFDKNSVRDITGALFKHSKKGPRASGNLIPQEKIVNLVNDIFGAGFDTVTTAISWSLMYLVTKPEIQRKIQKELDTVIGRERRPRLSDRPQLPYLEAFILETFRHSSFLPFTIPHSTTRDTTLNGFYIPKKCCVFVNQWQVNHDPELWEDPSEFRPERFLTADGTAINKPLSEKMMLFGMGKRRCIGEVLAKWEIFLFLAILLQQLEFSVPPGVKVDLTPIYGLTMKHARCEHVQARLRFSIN
NCGC Assay Protocol Summary:
Two uL of enzyme and substrate mix (final concentrations: 20nM CYP1A2, 100uM Luciferin-ME, 100mM KPO4) were dispensed into a white, solid bottom 1536-well microtiter plate. 23nL of compound was transferred by a pin tool. The plate was incubated at room temperature for 10 min. Two uL of an NADPH regeneration solution (Promega supplied reagent) was dispensed and the reaction was allowed to continue for 60 min at room temperature. Then the reaction was stopped by reconstituted detection reagent. After another 20 min of incubation the plate was read on the ViewLux (Perkin Elmer) at 60 sec exposure and 2x2 binning. This protocol was carried out with Promega-Glo reagents and further information can be found at http://www.promega.com/tbs/tb325/tb325.pdf. Data were normalized to the to AC100 inhibition (57 uM furafylline).
On to `Cc1nc2cnc(N3CCN(C)CC3)nc2n(Cc2cccs2)c1=O`, for which the Potency is 12.6 µM (active). Then `CC(=O)NCCNc1ncnc2ccc(-c3cccc(NS(C)(=O)=O)c3)cc12`, with 15.8 µM (active).

`COc1ccccc1CNc1ccnc(-c2ccc3c(c2)OCO3)n1`: the Potency was 0.631 µM (active). Then `CS(=O)(=O)N1CCC[C@@]2(CCN(c3ccccc3)C2)C1`, with 31.6 µM (active); and `COC(=O)N1CCC2(CC1)CCN(c1ccccc1)CC2`, with “inactive”. Then `CCNc1ncc2nc(-c3ccc(OC)cc3)c(=O)n(CCOC)c2n1`, with 1.26 µM (active); and `Cn1cc(-c2nc3cnc(Oc4ccccc4)nc3n(C)c2=O)c2ccccc21`, with 12.6 µM (active). Then `COc1ccccc1CNc1ncncc1-c1ccoc1`, with 1.26 µM (active); and `COc1cccc(-c2cc(N(C)Cc3ccco3)ncn2)c1`, with 0.794 µM (active).

On to `Cn1cccc1C(=O)N1CCC[C@@]2(CCN(Cc3cc(C(F)(F)F)cc(C(F)(F)F)c3)C2)C1`, for which the Potency entry was “inactive”. With `COCCn1c(=O)c(-c2cccc(C#N)c2)nc2cnc(Oc3ccccc3)nc21`, the Potency was 15.8 µM (active). Take `O=C(c1csnn1)N1CCC2(CC1)CCN(c1ccccc1)CC2`: the Potency is 15.8 µM (active). Then `Cc1ccccc1-c1ccc2ncnc(NC3CC3)c2c1`, with 0.126 µM (active); and `O=c1c(-c2ccc(Cl)cc2)nc2cnc(N3CCOCC3)nc2n1C[C@H]1CCCO1`, with 2 µM (active); and `CC(=O)NCCNc1ccnc(-c2ccccc2C(F)(F)F)n1`, with 15.8 µM (active). The value for `O=C(c1cc(C(F)(F)F)cc(C(F)(F)F)c1)N1CCC2(CC1)CCN(c1ccccn1)CC2` was “inactive”; that for `Cn1cccc1C(=O)N1CCC[C@@]2(CCN(Cc3ccc(C#N)cc3)C2)C1` was “inactive”. Turning to `CN1CCN(c2ncnc3ccc(-c4ccc(C(=O)N(C)C)cc4)cc23)CC1`, the Potency entry is “inactive”. Consider `N#Cc1ccccc1-c1ccc2ncnc(N3CCNCC3)c2c1`, for which the Potency was 3.98 µM (active). Then `COc1ccc2[nH]cc(CCNc3ncnc4ccc(-c5cccnc5)cc34)c2c1`, with 0.0794 µM (active); and `O=C(Nc1cccc(F)c1)N1CC[C@@]2(CCCN(C(=O)c3cccc(F)c3)C2)C1`, with 12.6 µM (active).

Regarding `CN1CCN(c2ncc3nc(CCc4ccccc4)c(=O)n(C4CC4)c3n2)CC1`, the Potency was 12.6 µM (active). Take `Clc1ccccc1-c1nccc(-n2ccnc2)n1`: the Potency is 0.158 µM (active). Then `COCC(=O)N1CCC2(CC1)CN(C(c1ccccc1)c1ccccc1)C2`, with “inactive”; and `NCCn1c(=O)c(CCc2ccccc2)nc2cncnc21`, with 12.6 µM (active); and `COc1ccccc1CN1CC[C@@]2(CCCN(S(C)(=O)=O)C2)C1`, with “inactive”. Then `Cc1cnc(CNc2ncnc3ccc(-c4ccoc4)cc23)cn1`, with 12.6 µM (active); and `N#CCCn1c(=O)cnc2cnc(Oc3ccccc3)nc21`, with 15.8 µM (active); and `COCCn1c(=O)c(C)nc2cnc(N3CCNCC3)nc21`, with 10 µM (active). Then `COCC(=O)N1CCC2(CCCN(Cc3cc(C(F)(F)F)cc(C(F)(F)F)c3)C2)CC1`, with “inactive”; and `Clc1ccccc1-c1nc(N2CCNCC2)c2ccccc2n1`, with 2.51 µM (active); and `COc1ccc(-n2c(=O)c(-c3cn(C)c4ccccc34)nc3cnc(N4CCOCC4)nc32)cc1`, with 31.6 µM (active). Take `CS(=O)(=O)N1CCC[C@@]2(CCN(Cc3nccs3)C2)C1`: the Potency entry was “inactive”.

For the compound `Cc1cccc(CNc2ncnc3ccc(-c4ccoc4)cc23)c1`, the Potency was 3.98 µM (active).

For the compound `CC(C)NC(=O)N1CC2(CCN(C(=O)c3ccncc3)CC2)C1`, the Potency result was “inactive”. For the compound `COC(=O)c1c(-c2cc(OC)c(OC)c(OC)c2)c2ccc(OCc3ccccn3)cc2c(=O)n1-c1ccc(N)cc1`, the Potency entry was “inactive”. The value for `Fc1ccc(Nc2ccnc(-c3ccoc3)n2)cc1` was 1 µM (active); that for `COCC(=O)N1CCC[C@@]2(CCN(Cc3ccccc3OC)C2)C1` was “inactive”; that for `O=C(c1ccco1)N1CCC2(CCCN(C(c3ccccc3)c3ccccc3)C2)CC1` was 15.8 µM (active). The value for `N#Cc1ccc(CN2CCCC3(CCN(C(=O)c4cccc(F)c4)CC3)C2)cc1` was “inactive”.
